“And” between values parts separate entries of the source, which are not always exact repeats. Identical values can stand only once. Inconclusive results are not listed. The source made the active and inactive calls. Unless noted, the call rests on the fitted dose curve; in most records, active means well fitted curve in the direction sought with a large enough effect in the repeat runs; inconclusive means weak or mixed curves; inactive means no such curve, though single readings can be large; an effect the other way counts as inactive or inconclusive.

Assay [1] in a line: qHTS assay for small molecules that induce genotoxicity in human embryonic kidney cells expressing luciferase-tagged ATAD5 (AID 651632). Further: nearly all actives have a fitted effect of over 15% in size. Further: potency means the concentration at half of the fitted maximal effect. The procedure, abridged: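 A rise in luciferase signal from ATAD5-tagged HEK293T cells marks genetic stress. Cells were exposed to compounds for 16 hr at 37C, 5% CO2, then luciferase was quantified after a 30 min room-temperature incubation with Amplite.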

Assay [2] is described as follows: qHTS assay for small molecule agonists of the p53 signaling pathway - cell viability (AID 651633; calls by dose curve; further: nearly all actives have a fitted effect of over 30% in size; further: potency means the concentration at half of the fitted maximal effect). The gist of the method: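 p53RE-bla cells were treated with compound for 16 hours at 37 C. Cytotoxicity was then measured as CellTiter-Glo luminescence after 30 min at room temperature.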
(qHTS replaces the single test concentration by a dilution series.)

Assay [3] is described as follows: qHTS assay for small molecules that induce genotoxicity in human embryonic kidney cells expressing luciferase-tagged ATAD5 - cell viability (AID 651634; calls by dose curve; further: nearly all actives have a fitted effect of over 25% in size; further: potency means the concentration at half of the fitted maximal effect). The procedure, abridged:
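Cytotoxicity counter-readout: after 15.5 hr compound treatment at 37C, live-cell protease activity in ATAD5-luciferase HEK293T cells measured by CellTiter-Fluor fluorescence, 30 min development at 37C.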

A short description of assay [4]: qHTS assay for small molecule disruptors of the mitochondrial membrane potential - cell viability (AID 720634; calls by dose curve; further: nearly all actives have a fitted effect of over 20% in size; further: potency means the concentration at half of the fitted maximal effect). The gist of the method:
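Cytotoxicity was quantified from ATP content by CellTiter-Glo luminescence in the same wells as the MMP dye read-out. HepG2 (2,000 cells/well) were plated overnight and exposed to compounds for 1 hr at 37 C.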

A short description of assay [5]: qHTS assay for small molecule disruptors of the mitochondrial membrane potential (AID 720635). Further: potency means the concentration at half of the fitted maximal effect. The procedure, abridged: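 HepG2 cells exposed to compound 1 hr at 37C, then Mito-MPS dye 30 min. Ratio read of aggregate (540/590 nm) versus monomer (490/535 nm) fluorescence.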
Assay [6] can be described thus: qHTS assay to test for compound auto fluorescence at 590 nm (red) in HepG2 cells (AID 720674). The procedure, abridged: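 Seeding: 2,000 HepG2 cells/well, MEM/10% FBS, overnight 37 C. Dosing: compound vs DMSO. Incubation: 1 hr, 37 C, 5% CO2. Read: fluorescence 540 ex/590 em, Rose Bengal sodium as red reference.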
The nature of assay [7]: qHTS assay to test for compound auto fluorescence at 535 nm (green) in HepG2 cells (AID 720675).
A short description of assay [8]: qHTS assay to test for compound auto fluorescence at 460 nm (blue) in HEK293 cells (AID 720678). Further: potency means the concentration at half of the fitted maximal effect. The procedure, abridged:
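Intrinsic compound fluorescence is recorded in live HEK293 cultures after overnight incubation at 37C, 5% CO2, using excitation 405 nm and emission 460 nm. Values are referenced to triamterene.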

The nature of assay [9]: qHTS assay to test for compound auto fluorescence at 590 nm (red) in HEK293 cells (AID 720679). The gist of the method: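 Red autofluorescence, HEK293 cells: 2,000 cells/well; attach 4-5 hr 37C; add 23 nL cpd or DMSO; incubate o/n 37C 5% CO2; read Ex540/Em590; Rose Bengal sodium reference.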
Tags describe the fitted curve by direction and shape or compound fluorescence and quenching.

Take `C[C@H](O)[C@H](O)[C@H]1CNc2nc(N)[nH]c(=O)c2N1`: the Potency result in [1], in assay [2], in [3], in [4], in [5] and in assay [6] was “inactive” in each case. Moreover, the Potency result in assay [7] and in assay [9] was “inactive” in each case. Also, in assay [8], the Potency was 12.6 µM [fluorescent] (active).
In the case of `CC(=O)OCC(=O)[C@@]1(O)[C@H](C)C[C@H]2[C@@H]3C[C@H](F)C4=CC(=O)C=C[C@]4(C)[C@H]3[C@@H](O)C[C@@]21C`, the Potency result in [1], in assay [2], in [3], in assay [4], in assay [5] and in assay [6] was “inactive” each time. For the same molecule, the Potency entry in assay [7], in assay [8] and in assay [9] was “inactive” in each case.
For the molecule `COc1cc([C@@H]2c3cc4c(cc3C(O[C@@H]3O[C@@H]5CO[C@@H](C)O[C@H]5[C@H](O)[C@H]3O)C3COC(=O)[C@@H]32)OCO4)cc(OC)c1OP(=O)(O)O` (stereo not given in full), the Potency in assay [1] is 2.66 µM (active) and 6.68 µM (active). The Potency result in [2], in assay [3], in assay [4], in assay [5], in [6] and in assay [7] was “inactive” each time. The Potency entry in assay [8] and in assay [9] was “inactive” throughout.
Turning to `COc1ccc2cc([C@H](C)CO)ccc2c1`, the Potency result in assay [1], in [2], in assay [3], in assay [4], in [5] and in assay [6] was “inactive” each time. Besides, the Potency result in assay [7], in assay [8] and in assay [9] was “inactive” in each case.
Regarding `CC(=O)Nc1c(I)c(C(=O)O)c(I)c(N(C)C(C)=O)c1I`, the Potency entry in assay [1], in assay [2], in [3], in [4], in assay [5] and in [6] was “inactive” each time. Moreover, the Potency result in assay [7], in assay [8] and in assay [9] was “inactive” in each case.
As for `CC(Oc1ccccc1)C(=O)N[C@@H]1C(=O)N2[C@@H]1SC(C)(C)[C@@H]2C(=O)O` (stereo not given in full), the Potency entry in assay [1], in [2], in [3], in assay [4], in assay [5] and in assay [6] was “inactive” throughout. Besides, the Potency entry in assay [7], in [8] and in assay [9] was “inactive” each time.
Take `O=C(O)[C@@H](O)[C@H](O)[C@H](O)[C@@H](O)C(=O)O` (tested in a mixture with another compound): the Potency result in assay [1], in assay [2], in assay [3], in assay [4], in [5] and in assay [6] was “inactive” in each case. Further, the Potency result in assay [7], in [8] and in assay [9] was “inactive” in each case.
With `O=[N+]([O-])c1c(Cl)cccc1-c1c[nH]cc1Cl`, the Potency result in assay [1], in assay [3], in assay [6], in [7], in [8] and in assay [9] was “inactive” in each case. In addition, the Potency in assay [2] is 33.5 µM (active); in assay [4], 10.6 µM (active); in assay [5], 2.98 µM (active).
With `C#C[C@]1(O)CC[C@H]2[C@@H]3CCC4=CC(=O)CC[C@@H]4[C@H]3C(=C)C[C@@]21CC`, the Potency entry in [1], in assay [2], in [3], in assay [4], in [5] and in assay [6] was “inactive” throughout. The Potency result in [7], in assay [8] and in assay [9] was “inactive” throughout.
Turning to `Cn1c(=O)c2c(ncn2CCOC(=O)C(C)(C)Oc2ccc(Cl)cc2)n(C)c1=O`, the Potency result in assay [1], in [2], in assay [3], in assay [4], in [5] and in assay [6] was “inactive” each time. Also, the Potency result in assay [7], in assay [8] and in assay [9] was “inactive” in each case.
As for `CC(=O)O[C@H]1CC[C@@]2(C)C(=CC[C@H]3[C@@H]4CC[C@H](C(C)=O)[C@@]4(C)CC[C@@H]32)C1`, the Potency result in [1], in assay [2], in assay [3], in assay [4], in [5] and in assay [6] was “inactive” in each case. Besides, the Potency entry in assay [7], in [8] and in assay [9] was “inactive” each time.
For `CCN(CC)c1ccc(C(=C2C=CC(=[N+](CC)CC)C=C2)c2ccccc2)cc1`, the Potency in [1] was 2.37 µM (active); in [2], 1.68 µM (active); in assay [3], 7.5 µM (active); in [5], 0.266 µM (active). Further, the Potency entry in [4], in [6], in assay [7], in [8] and in assay [9] was “inactive” each time.
Consider `CN(C)CCC=C1c2ccccc2C(C)(C)c2ccccc21`, for which the Potency result in assay [1], in [2], in assay [3], in assay [4], in [6] and in assay [7] was “inactive” each time. The Potency entry in assay [8] and in assay [9] was “inactive” each time.
As for `CCCCC/C=C\CCC(=O)N[C@H]1[C@H](Oc2c3cc4cc2Oc2ccc(cc2Cl)[C@@H](O[C@@H]2O[C@H](CO)[C@@H](O)[C@H](O)[C@H]2NC(C)=O)[C@@H]2NC(=O)[C@H](NC(=O)[C@@H]4NC(=O)[C@H]4NC(=O)[C@@H](Cc5ccc(c(Cl)c5)O3)NC(=O)[C@H](N)c3ccc(O)c(c3)Oc3cc(O)cc4c3)c3ccc(O)c(c3)-c3c(O[C@H]4O[C@H](CO)[C@@H](O)[C@H](O)[C@@H]4O)cc(O)cc3[C@@H](C(=O)O)NC2=O)O[C@H](CO)[C@@H](O)[C@@H]1O`, the Potency entry in assay [1], in [2], in assay [3], in assay [4], in [6] and in assay [7] was “inactive” in each case. The Potency entry in assay [8] and in [9] was “inactive” throughout.
Consider `O=[N+]([O-])O[C@@H]1CO[C@H]2[C@@H]1OC[C@@H]2O`, for which the Potency result in assay [1], in assay [2], in assay [3], in assay [4], in [5] and in assay [7] was “inactive” throughout. For the same molecule, the Potency result in assay [8] and in assay [9] was “inactive” throughout.
Consider `CCCCCCCCCCCCCCCC(=O)OC[C@@H](O)[C@H]1OC[C@H](O)[C@H]1O`, for which the Potency entry in [1], in assay [2], in assay [3], in assay [4], in assay [5] and in assay [7] was “inactive” each time. The Potency entry in assay [8] and in assay [9] was “inactive” in each case.
For `CN1[C@@H]2CC[C@H]1CC(OC(c1ccccc1)c1ccccc1)C2` (stereo not given in full), the Potency entry in assay [1], in assay [2], in assay [3], in assay [4], in [6] and in assay [7] was “inactive” each time. The Potency entry in assay [8] and in assay [9] was “inactive” each time.
On to `CC1=C(/C=C/C(C)=C/C=C/C(C)=C/C=C/C=C(C)/C=C/C=C(C)/C=C/C2=C(C)C(=O)CCC2(C)C)C(C)(C)CCC1=O`, for which the Potency result in [1], in assay [2], in assay [3], in assay [4], in [6] and in assay [7] was “inactive” in each case. Further, the Potency entry in assay [8] and in assay [9] was “inactive” each time.
As to `CC(C)CCC[C@@H](C)[C@H]1CC(=O)C2=C3CC[C@H]4C[C@@H](O)CC[C@]4(C)[C@H]3CC[C@@]21C`, the Potency result in assay [1], in assay [2], in [3], in assay [4], in assay [6] and in assay [7] was “inactive” each time. The Potency entry in [8] and in assay [9] was “inactive” each time.
Take `COc1ccc(C2(C#N)CCC(C(=O)O)CC2)cc1OC1CCCC1` (stereo not given): the Potency entry in [1], in [2], in [3], in [4], in assay [6] and in [7] was “inactive” throughout. For the same molecule, the Potency result in assay [8] and in [9] was “inactive” throughout.
As to `[O]=[Bi][O]C(=O)[O][Bi]=[O]`, the Potency entry in assay [1], in assay [2], in assay [3], in assay [4], in assay [6] and in [7] was “inactive” throughout. The Potency entry in [8] and in assay [9] was “inactive” each time.

The values above are taken from PubChem BioAssay (Tox21).
